# Assay results reported in PubChem BioAssay (NCI).
# About 83,000 compounds went through this panel and 20% of them were active in at least one assay; those are over-represented in the sample as a whole.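 In brief: 96-well plates, 48 h treatment, single concentration, percent growth endpoint.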 A number with no mark means an inactive call. Active and inactive are the calls of the source. Rule for the calls: active = growth percent below 10; inactive = the rest.
# Test system: SN12C renal
# Assay: NCI-60 one-dose screen, 48 h (100 = growth as untreated, 0 = no growth, -100 = all killed)
# Details: 10 µM
row,SMILES,growth
1,CSc1cc(SC)ncn1,94.4%
2,CCOC(=O)CNC(=O)CCCCSc1ncnc2nc[nH]c12,99%
3,COc1ccc(OC)c(/C=C/c2nc(SCc3ccccc3)n(-c3ccc(Cl)cc3)n2)c1,74.2%
4,c1ccc(C(NC2CC3CCC2C3)c2ccccc2)cc1 (stereo not drawn),94%
5,CN1CCC2(CC1)NC(=O)c1c(c3ccc(Cl)c(Cl)c3n1C)C2C#N (stereo not drawn),64.3%
6,O=[N+]([O-])c1cccc(N=Cc2ccc3c(c2)OCO3)c1,101%
7,Nc1cc2c(cc1Cl)-c1ccc([N+](=O)[O-])cc1/C2=N\O,88.2%
8,COc1ccc(OC)c2c1C(=O)CC2C (stereo not drawn),99.3%
9,N#CSCC1CC(O)(c2ccccc2)CC(c2ccc(Cl)cc2)O1 (stereo not drawn),23.2%
10,CCOC(=O)C1CCc2c(ccc3ccccc23)N1CCC#N (stereo not drawn),98.7%
11,Fc1ccc(-c2nnc(-c3c(-c4ccc(F)cc4)nc4ccccn34)o2)cc1,77.2%
12,O=C1/C(=C/c2ccc(Cl)cc2)SC(=Nc2ccc(Cl)cc2)N1Cc1nc2ccccc2[nH]1,79.3%
13,CO/N=C(/C(=O)NC1C(=O)N2C(C(=O)O)=C(COC(N)=O)CSC12)c1ccco1 (stereo not drawn),104%
14,COc1ccc(C2CC(c3ccc(N(C)C)cc3)=NN2c2ccc(S(N)(=O)=O)cc2)cc1 (stereo not drawn),49.4%
15,CN(C)CCNC(=O)c1cccn2c(=O)c3cc4ccccc4cc3nc12,7.89% (active)
16,Oc1[nH]c2ccc(Cl)cc2c1/C=c1/ccc2c(c1)N=C(c1cccs1)N=2,54.9%
17,Nc1ccc2c(c1)Cc1cc(N)c(Br)cc1-2,113%
18,Cc1ccc(Nc2nnc(-c3cc(-c4ccncc4)n(-c4ccccc4)n3)s2)cc1,88.5%
19,O=C(N/N=C\c1cc(Cl)ccc1[N+](=O)[O-])c1ccco1,99.8%
20,COc1ccc2c(c1)sc1nc(-c3ccccc3)c(-c3ccsc3)n12,50.2%

row,SMILES,growth
1,O=C(N/N=C/c1ccccc1O)C(O)(c1ccccc1)c1ccccc1,66.3%
2,CCCCCCCCCCCCC1C/C=C\CCCC(=O)O1 (stereo not drawn),119%
3,O=C(Nc1cccc(Br)c1)c1cc(=O)[nH]c2ccccc12,99.7%
4,CC(C)=CCc1ccc(O)c(=O)cc1C(C)C,25%
5,Cc1occc1-c1nnc(SCC(=O)c2ccc(NC(=O)CC(C)C)cc2)o1,107%
6,CC(C)=NNc1ncnc2c1ncn2C1OC(CO)C(O)C1O (stereo not drawn),20.5%
7,CCCCCCCCCCCCCC[n+]1ccc(C(N)=O)cc1,8.7% (active)
8,COc1ccc(Cl)cc1C(=O)Nc1nc2ccc(Cl)cc2s1,91.7%
9,O=C(CSSCC(=O)c1ccc(Cl)cc1)c1ccc(Cl)cc1,79.1%
10,O=[P@@]1(c2ccccc2)O[C@H](COCc2ccccc2)[C@@H](OCc2ccccc2)[C@H](OCc2ccccc2)[C@H]1O,82.9%
11,Nc1ncn([C@@H]2O[C@H](CO)[C@@H](O)[C@H]2O)c(=O)n1,14.8%
12,CCCCOC(=O)Oc1ccc(C(=O)Oc2ccc(OCC)cc2)cc1,95.3%
13,O=C1c2ccc3c4c(ccc(c24)C(=O)N1CCNCc1ccccc1)C(=O)N(CCNCc1ccccc1)C3=O,-47.3% (active)
14,CCn1cc(C(=O)O)c(=O)c2cnc(N3CCCC3)nc21,110%
15,Cc1ccc(-c2nc(/C=C3/C(=O)N(C)c4ccc(F)cc43)c3ccccn23)cc1,96.1%
16,COc1ccc(OC)c(/C=C/c2nc(SC)n(-c3ccc(Cl)cc3)n2)c1,80.3%
17,COc1cccc(-c2cc(-c3cccc(NS(C)(=O)=O)c3)nc(N)c2C#N)c1O,50.7%
18,CC1CN(Cc2ccccc2)C(=O)NC1=O (stereo not drawn),91.1%
19,Cc1cn(C2CCCCO2)c(=O)nc1NO (stereo not drawn),103%

# Test system: UO-31 renal
# Assay: as above
# Details: 10 µM
row,SMILES,growth
1,CSc1cc(SC)ncn1,86.7%
2,CCOC(=O)CNC(=O)CCCCSc1ncnc2nc[nH]c12,96.5%
3,COc1ccc(OC)c(/C=C/c2nc(SCc3ccccc3)n(-c3ccc(Cl)cc3)n2)c1,-48.7% (active)
4,c1ccc(C(NC2CC3CCC2C3)c2ccccc2)cc1 (stereo not drawn),65%
5,CN1CCC2(CC1)NC(=O)c1c(c3ccc(Cl)c(Cl)c3n1C)C2C#N (stereo not drawn),61.7%
6,O=[N+]([O-])c1cccc(N=Cc2ccc3c(c2)OCO3)c1,76.7%
7,Nc1cc2c(cc1Cl)-c1ccc([N+](=O)[O-])cc1/C2=N\O,33.3%
8,COc1ccc(OC)c2c1C(=O)CC2C (stereo not drawn),83.7%
9,N#CSCC1CC(O)(c2ccccc2)CC(c2ccc(Cl)cc2)O1 (stereo not drawn),15.1%
10,CCOC(=O)C1CCc2c(ccc3ccccc23)N1CCC#N (stereo not drawn),74.9%
11,Fc1ccc(-c2nnc(-c3c(-c4ccc(F)cc4)nc4ccccn34)o2)cc1,83.8%
12,O=C1/C(=C/c2ccc(Cl)cc2)SC(=Nc2ccc(Cl)cc2)N1Cc1nc2ccccc2[nH]1,37.5%
13,CO/N=C(/C(=O)NC1C(=O)N2C(C(=O)O)=C(COC(N)=O)CSC12)c1ccco1 (stereo not drawn),83.3%
14,COc1ccc(C2CC(c3ccc(N(C)C)cc3)=NN2c2ccc(S(N)(=O)=O)cc2)cc1 (stereo not drawn),32%
15,CN(C)CCNC(=O)c1cccn2c(=O)c3cc4ccccc4cc3nc12,18.2%
16,Oc1[nH]c2ccc(Cl)cc2c1/C=c1/ccc2c(c1)N=C(c1cccs1)N=2,72.7%
17,Nc1ccc2c(c1)Cc1cc(N)c(Br)cc1-2,76.9%
18,Cc1ccc(Nc2nnc(-c3cc(-c4ccncc4)n(-c4ccccc4)n3)s2)cc1,40.3%
19,O=C(N/N=C\c1cc(Cl)ccc1[N+](=O)[O-])c1ccco1,104%
20,COc1ccc2c(c1)sc1nc(-c3ccccc3)c(-c3ccsc3)n12,37.8%

row,SMILES,growth
1,O=C(N/N=C/c1ccccc1O)C(O)(c1ccccc1)c1ccccc1,23.7%
2,CCCCCCCCCCCCC1C/C=C\CCCC(=O)O1 (stereo not drawn),93.1%
3,O=C(Nc1cccc(Br)c1)c1cc(=O)[nH]c2ccccc12,97.9%
4,CC(C)=CCc1ccc(O)c(=O)cc1C(C)C,-10.4% (active)
5,Cc1occc1-c1nnc(SCC(=O)c2ccc(NC(=O)CC(C)C)cc2)o1,93.7%
6,CC(C)=NNc1ncnc2c1ncn2C1OC(CO)C(O)C1O (stereo not drawn),-3.29% (active)
7,CCCCCCCCCCCCCC[n+]1ccc(C(N)=O)cc1,50.7%
8,COc1ccc(Cl)cc1C(=O)Nc1nc2ccc(Cl)cc2s1,58.2%
9,O=C(CSSCC(=O)c1ccc(Cl)cc1)c1ccc(Cl)cc1,86.4%
10,O=[P@@]1(c2ccccc2)O[C@H](COCc2ccccc2)[C@@H](OCc2ccccc2)[C@H](OCc2ccccc2)[C@H]1O,90.5%
11,Nc1ncn([C@@H]2O[C@H](CO)[C@@H](O)[C@H]2O)c(=O)n1,15%
12,CCCCOC(=O)Oc1ccc(C(=O)Oc2ccc(OCC)cc2)cc1,85.6%
13,O=C1c2ccc3c4c(ccc(c24)C(=O)N1CCNCc1ccccc1)C(=O)N(CCNCc1ccccc1)C3=O,-59% (active)
14,CCn1cc(C(=O)O)c(=O)c2cnc(N3CCCC3)nc21,74.8%
15,Cc1ccc(-c2nc(/C=C3/C(=O)N(C)c4ccc(F)cc43)c3ccccn23)cc1,85.8%
16,COc1ccc(OC)c(/C=C/c2nc(SC)n(-c3ccc(Cl)cc3)n2)c1,39.6%
17,COc1cccc(-c2cc(-c3cccc(NS(C)(=O)=O)c3)nc(N)c2C#N)c1O,15.3%
18,CC1CN(Cc2ccccc2)C(=O)NC1=O (stereo not drawn),85.7%
19,Cc1cn(C2CCCCO2)c(=O)nc1NO (stereo not drawn),101%
